Records with an inconclusive call do not appear. Activity calls are given as the source filed them. Calls come from the whole dose curve; as a rule, active = well fitted curve in the direction sought with a large enough effect; inconclusive = small, poorly fitted or top-dose-only effect, or another doubt; inactive = no such curve, though single readings can be large; an effect the other way counts as inactive or inconclusive.
Columns and labels:
NIH3T3 [1] = experiment: Cytotoxic Profiling of Annotated Libraries Using Quantitative High-Throughput Screening (AID 1296008); details: Five cell lines viability, CellTiter-Glo ATP luminescence, 48-72 h; max response: active compounds read low; note: nearly all actives have a fitted effect of over 60% in size
Outline: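 Compounds were pin-transferred onto cells and incubated 48 or 72 hr at 37 degree Celsius, 95% humidity. CellTiter-Glo was added, plates sat 10 min at room temperature, then ATP-coupled luminescence was imaged as the viability read-out.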

HACAT = experiment: qHTS assay to identify novel small-molecules to repurpose for Merkel cell carcinoma treatment (AID 1296009); details: MCC and control cell lines, CellTiter-Glo viability, 72 h; at 44.8 µM (top of the series) unless noted; note: nearly all actives have a fitted effect of over 60% in size
Outline: (§1)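 Cells exposed to NPC (8-point) and MIPE (11-point) compound dilutions for 72 hr at 37 degree celsius; viability read by CellTiter-Glo luminescence, normalized to no-cell and DMSO in-plate controls.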

MCC-13 = experiment: as above; details: MCC and control cell lines, CellTiter-Glo viability, 72 h; series mostly up to 46 µM
Outline: as §1

MCC-26 = experiment: as above; details: MCC and control cell lines, CellTiter-Glo viability, 72 h; series mostly up to 46 µM
Outline: as §1

UISO = experiment: as above; details: MCC and control cell lines, CellTiter-Glo viability, 72 h; series mostly up to 46 µM
Outline: as §1

C33A = experiment: Primary qHTS to identify gynecologic anti-cancer compounds using libraries of approved drugs and bioactive compounds (AID 1345084); details: Gynecologic cancer cell panel viability, ATPlite luminescence, 48 h; series mostly up to 57.5 µM; note: nearly all actives have a fitted effect of over 55% in size
Outline: (§2)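 Cells, 1,000 per well, plated 16 h, then exposed 48 h at 37 C to compounds. Viability by ATPlite luminescence after 15 min at room temperature.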

CAOV3 = experiment: as above; details: Gynecologic cancer cell panel viability, ATPlite luminescence, 48 h; series mostly up to 57.5 µM
Outline: as §2

CASKI = experiment: as above; details: Gynecologic cancer cell panel viability, ATPlite luminescence, 48 h; series mostly up to 57.5 µM
Outline: as §2

Es-2 = experiment: as above; details: Gynecologic cancer cell panel viability, ATPlite luminescence, 48 h; series mostly up to 57.5 µM
Outline: as §2

HeLa = experiment: as above; details: Gynecologic cancer cell panel viability, ATPlite luminescence, 48 h; series mostly up to 57.5 µM
Outline: as §2

Hek293T [2] = experiment: as above; details: Gynecologic cancer cell panel viability, ATPlite luminescence, 48 h, control line for the selectivity index; series mostly up to 57.5 µM
Outline: as §2

JEG-3 = experiment: as above; details: Gynecologic cancer cell panel viability, ATPlite luminescence, 48 h; series mostly up to 57.5 µM
Outline: as §2

OV90 = experiment: as above; details: Gynecologic cancer cell panel viability, ATPlite luminescence, 48 h; series mostly up to 57.5 µM
Outline: as §2

PA-1 = experiment: as above; details: Gynecologic cancer cell panel viability, ATPlite luminescence, 48 h; series mostly up to 57.5 µM
Outline: as §2

SKOV3 = experiment: as above; details: Gynecologic cancer cell panel viability, ATPlite luminescence, 48 h; series mostly up to 57.5 µM
Outline: as §2

MKL-1 = experiment: qHTS assay to identify novel small-molecules to repurpose for Merkel cell carcinoma treatment (AID 1296009); details: MCC and control cell lines, CellTiter-Glo viability, 72 h; series mostly up to 46 µM; note: nearly all actives have a fitted effect of over 60% in size
Outline: as §1

MKL-2 = experiment: as above; details: MCC and control cell lines, CellTiter-Glo viability, 72 h; series mostly up to 46 µM
Outline: as §1

HEK293T [3] = experiment: as above; details: MCC and control cell lines, CellTiter-Glo viability, 72 h; at 44.8 µM (top of the series) unless noted
Outline: as §1

WaGa = experiment: as above; details: MCC and control cell lines, CellTiter-Glo viability, 72 h; series mostly up to 46 µM
Outline: as §1

NIH3T3 [4] = experiment: as above; details: MCC and control cell lines, CellTiter-Glo viability, 72 h; at 44.8 µM (top of the series) unless noted
Outline: as §1
% is set by controls: 0 for no effect and ±100 for the full control effect; potency is the fitted concentration of half-maximal effect.

COc1cc2c(cc1OC)C(C(C(=O)N(CCc1ccc(OC)c(OC)c1OC)CCc1ccc(OC)c(OC)c1OC)c1ccccc1)=NCC2 (centres undefined)
inactive: max response (NIH3T3 [1]) 0.673% | outcome (HACAT) | Potency (MCC-13) | Potency (MCC-26) | Potency (UISO) | Potency (C33A) | Potency (CAOV3) | Potency (CASKI) | Potency (Es-2) | Potency (HeLa) | Potency (Hek293T [2]) | Potency (JEG-3) | Potency (OV90) | Potency (PA-1) | Potency (SKOV3)

Cc1c(C)n(CCN(C)C)c2ccc(C(=O)OCCN(C)C)cc12
active: Potency (NIH3T3 [1]) 7.5 µM
inactive: outcome (HACAT) | Potency (MCC-13) | Potency (MCC-26) | Potency (MKL-1) | Potency (MKL-2) | Potency (UISO) | Potency (C33A) | Potency (CAOV3) | Potency (CASKI) | Potency (Es-2) | Potency (HeLa) | Potency (Hek293T [2]) | Potency (JEG-3)

OCc1ccccc1O
inactive: max response (NIH3T3 [1]) 3.42% | outcome (HEK293T [3]) | Potency (MCC-13) | Potency (MCC-26) | Potency (MKL-1) | Potency (MKL-2) | Potency (UISO) | Potency (WaGa) | Potency (C33A) | Potency (CAOV3) | Potency (CASKI) | Potency (Es-2) | Potency (HeLa) | Potency (Hek293T [2]) | Potency (JEG-3) | Potency (OV90) | Potency (PA-1) | Potency (SKOV3)

NC(CO)(CO)CO
inactive: max response (NIH3T3 [1]) -20% | Potency (MCC-13) | Potency (MCC-26) | Potency (MKL-1) | Potency (MKL-2) | Potency (UISO) | Potency (WaGa) | Potency (C33A) | Potency (CAOV3) | Potency (CASKI) | Potency (Es-2) | Potency (HeLa) | Potency (Hek293T [2]) | Potency (JEG-3) | Potency (OV90) | Potency (PA-1) | Potency (SKOV3)

C[C@]12CCC(=O)C=C1CC[C@H]1[C@@H]3CC[C@](O)(C(=O)CO)[C@@]3(C)C[C@H](O)[C@@]12F
inactive: outcome (NIH3T3 [1]) | Potency (MCC-13) | Potency (MCC-26) | Potency (MKL-1) | Potency (MKL-2) | outcome (NIH3T3 [4]) | Potency (UISO) | Potency (WaGa) | Potency (C33A) | Potency (CAOV3) | Potency (CASKI) | Potency (Es-2) | Potency (HeLa) | Potency (Hek293T [2]) | Potency (JEG-3) | Potency (OV90) | Potency (PA-1) | Potency (SKOV3)

C[C@]12CC[C@H]3[C@@H](CCC4=CC(=O)CC[C@@]43C)[C@@H]1CC[C@@H]2C(=O)CO
active: Potency (HeLa) 3.55 µM | Potency (PA-1) 22.4 µM
inactive: max response (NIH3T3 [1]) -2.44% | Potency (MCC-13) | Potency (MCC-26) | Potency (MKL-1) | Potency (MKL-2) | Potency (UISO) | Potency (WaGa) | Potency (C33A) | Potency (CAOV3) | Potency (CASKI) | Potency (Es-2) | Potency (Hek293T [2]) | Potency (JEG-3) | Potency (OV90)

CN1CCC(=C2c3ccccc3Sc3ccccc32)CC1
inactive: max response (NIH3T3 [1]) -14.3% | outcome (HACAT) | Potency (MCC-13) | Potency (MCC-26) | Potency (C33A) | Potency (CASKI) | Potency (Es-2) | Potency (HeLa) | Potency (Hek293T [2]) | Potency (JEG-3) | Potency (PA-1)
active: Potency (MKL-2) 13.3 µM

C=CCc1ccc(O)c(OC)c1
inactive: max response (NIH3T3 [1]) 3.27% | outcome (HEK293T [3]) | Potency (MCC-13) | Potency (MKL-1) | Potency (MKL-2) | Potency (UISO) | Potency (WaGa) | Potency (C33A) | Potency (CAOV3) | Potency (CASKI) | Potency (Es-2) | Potency (HeLa) | Potency (Hek293T [2]) | Potency (JEG-3) | Potency (OV90) | Potency (PA-1)

O=C1OCCN1/N=C/c1ccc([N+](=O)[O-])o1
inactive: outcome (NIH3T3 [1]) | outcome (HACAT) | Potency (MCC-13) | outcome (NIH3T3 [4]) | Potency (C33A) | Potency (CAOV3) | Potency (CASKI) | Potency (Es-2) | Potency (HeLa) | Potency (Hek293T [2]) | Potency (JEG-3) | Potency (OV90) | Potency (SKOV3)

O=c1ccc2ccccc2o1
inactive: outcome (NIH3T3 [1]) | outcome (HEK293T [3]) | Potency (MCC-13) | Potency (MCC-26) | Potency (MKL-1) | Potency (MKL-2) | outcome (NIH3T3 [4]) | Potency (UISO) | Potency (WaGa) | Potency (C33A) | Potency (CAOV3) | Potency (CASKI) | Potency (Es-2) | Potency (HeLa) | Potency (Hek293T [2]) | Potency (JEG-3) | Potency (OV90) | Potency (PA-1) | Potency (SKOV3)

CCOC(=O)c1cccc(N)c1
inactive: max response (NIH3T3 [1]) -6.41% | Potency (MCC-13) | Potency (MCC-26) | Potency (MKL-1) | Potency (MKL-2) | Potency (UISO) | Potency (WaGa) | Potency (C33A) | Potency (CAOV3) | Potency (CASKI) | Potency (Es-2) | Potency (HeLa) | Potency (Hek293T [2]) | Potency (JEG-3) | Potency (OV90) | Potency (PA-1) | Potency (SKOV3)

CCCCOc1ccc(C(=O)CCN2CCCCC2)cc1
inactive: max response (NIH3T3 [1]) -2.83% | outcome (HACAT) | Potency (MCC-13) | Potency (MCC-26) | Potency (C33A) | Potency (CASKI) | Potency (HeLa) | Potency (JEG-3) | Potency (OV90) | Potency (PA-1)
active: Potency (MKL-1) 9.44 µM | Potency (MKL-2) 2.66 µM | Potency (WaGa) 23.7 µM

CC(C)COC(=O)c1ccc(N)cc1
inactive: max response (NIH3T3 [1]) 3.91% | outcome (HACAT) | Potency (MCC-13) | Potency (MKL-1) | Potency (MKL-2) | Potency (UISO) | Potency (WaGa) | Potency (C33A) | Potency (CAOV3) | Potency (CASKI) | Potency (Es-2) | Potency (HeLa) | Potency (Hek293T [2]) | Potency (JEG-3) | Potency (OV90) | Potency (PA-1)

OC(CCN1CCCCC1)(c1ccccc1)c1ccccc1
inactive: max response (NIH3T3 [1]) 2.78% | outcome (HACAT) | Potency (MCC-13) | Potency (MKL-1) | Potency (MKL-2) | Potency (UISO) | Potency (WaGa) | Potency (C33A) | Potency (CAOV3) | Potency (CASKI) | Potency (Es-2) | Potency (HeLa) | Potency (Hek293T [2]) | Potency (JEG-3) | Potency (OV90) | Potency (PA-1) | Potency (SKOV3)

NC[C@H]1O[C@H](O[C@H]2[C@H](O[C@@H]3O[C@H](CO)[C@@H](O)[C@H]3O)C(O)[C@H](N)C[C@@H]2N)[C@H](N)[C@@H](O)[C@@H]1O (some centres undefined)
inactive: outcome (NIH3T3 [1]) | activity change, negative = cytotoxicity (MCC-13) 8.98% [at 9.22 µM] | activity change, negative = cytotoxicity (MCC-26) 5.57% [at 9.22 µM] | activity change, negative = cytotoxicity (MKL-1) 2.77% [at 9.22 µM] | activity change, negative = cytotoxicity (MKL-2) -8.12% [at 9.22 µM] | outcome (NIH3T3 [4]) inactive [at 9.27 µM] | activity change, negative = cytotoxicity (UISO) 20% [at 9.22 µM] | activity change, negative = cytotoxicity (WaGa) 13.9% [at 9.22 µM] | activity change, negative = cytotoxicity (C33A) 11.5% [at 11.6 µM] | activity change, negative = cytotoxicity (CAOV3) -25.7% [at 11.6 µM] | activity change, negative = cytotoxicity (CASKI) 15.2% [at 11.6 µM] | activity change, negative = cytotoxicity (Es-2) -3.21% [at 11.6 µM] | activity change, negative = cytotoxicity (HeLa) 8.62% [at 11.6 µM] | activity change, negative = cytotoxicity (Hek293T [2]) -5.51% [at 11.6 µM] | activity change, negative = cytotoxicity (JEG-3) -0.299% [at 11.6 µM] | activity change, negative = cytotoxicity (OV90) 0.648% [at 11.6 µM] | activity change, negative = cytotoxicity (PA-1) 6.06% [at 11.6 µM] | activity change, negative = cytotoxicity (SKOV3) -1.1% [at 11.6 µM]
